Assay results: PubChem BioAssay (NCI)
Compounds without any hit were thinned out: in the full panel of roughly 79,000, 15% have a hit. A number with no mark means an inactive call. Active and inactive are the calls of the source. Rule as the data show it: active = growth inhibition above about 70%; inactive = the rest.

Experiments:
[1] = NCI Yeast Anticancer Drug Screen. Data for the rad50 strain (AID 155);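 also: 0% = growth of vehicle-only cultures of the same strain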; details: S. cerevisiae rad50 strain growth inhibition, stronger effect = higher value
Outline: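 Inhibition values express reduced yeast growth in compound-treated cultures relative to vehicle-treated controls.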

[2] = NCI Yeast Anticancer Drug Screen. Data for the mec2-1 strain (AID 157); details: S. cerevisiae mec2-1 strain, stronger effect = higher value
Outline: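 Compounds were applied to mec2-1 yeast cells. Their growth was then compared with that of vehicle-treated cultures to give growth inhibition.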

[3] = NCI Yeast Anticancer Drug Screen. Data for the sgs1 mgt1 strain (AID 161);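 also: 0% = growth of cultures given vehicle only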; details: S. cerevisiae sgs1 mgt1 strain, stronger effect = higher value
Outline: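 This yeast growth screen uses a strain with defined DNA-repair lesions; compound-treated growth is compared with vehicle-treated growth.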

[4] = NCI Yeast Anticancer Drug Screen. Data for the cln2 rad14 strain (AID 165);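 also: 0% = growth equal to vehicle treated cultures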; details: S. cerevisiae cln2 rad14 strain, stronger effect = higher value
Outline: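 Strain: cln2 rad14 yeast, altered in cell cycle control and DNA damage repair. Read-out: growth inhibition vs vehicle.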

[5] = NCI Yeast Anticancer Drug Screen. Data for the bub3 strain (AID 167); details: S. cerevisiae bub3 mutant strain, stronger effect = higher value
Outline: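 Steps: expose the mutant yeast strain to compound; grow alongside vehicle-treated cultures; measure growth; express inhibition against the vehicle cultures.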

[6] = NCI Yeast Anticancer Drug Screen. Data for the mlh1 rad18 strain (AID 175); details: S. cerevisiae mlh1 rad18 strain growth inhibition, stronger effect = higher value
Outline: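 A repair-deficient yeast strain is exposed to test compound, and growth is scored relative to vehicle-treated controls.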

[7] = at 5.0 µM (retest, dose inferred, filed as 0.5)
[8] = at 50.0 µM (retest, dose inferred, filed as 5.0)

N#C[S-].[La+3].c1cnc2c(c1)ccc1cccnc12.c1cnc2c(c1)ccc1cccnc12.c1cnc2c(c1)ccc1cccnc12
growth inhibition [1, 7]: 97% (active)
growth inhibition [1, 8]: 98% (active)
growth inhibition ([1]; at 50.0 µM): 91.9% (active)
growth inhibition [2, 7]: 99% (active)
growth inhibition [2, 8]: 99% (active)
growth inhibition ([2]; at 50.0 µM): 94.4% (active)
growth inhibition [3, 7]: 99% (active)
growth inhibition [3, 8]: 99% (active)
growth inhibition ([3]; at 50.0 µM): 93.5% (active)
growth inhibition [4, 7]: 95% (active)
growth inhibition [4, 8]: 98% (active)
growth inhibition ([4]; at 50.0 µM): 92.7% (active)
growth inhibition [5, 7]: 99% (active)
growth inhibition [5, 8]: 99% (active)
growth inhibition ([5]; at 50.0 µM): 92.1% (active)
growth inhibition [6, 7]: 98% (active)
growth inhibition [6, 8]: 98% (active)
growth inhibition ([6]; at 50.0 µM): 91.3% (active)

CC(=O)OC[C@]12C[C@H](OC(=O)CC(C)C)C(C)=C[C@H]1OC1[C@H](O)[C@@H](OC(C)=O)[C@@]2(C)[C@@]12CO2
growth inhibition [1, 7]: 97% (active)
growth inhibition [1, 8]: 98% (active)
growth inhibition ([1]; at 50.0 µM): 92.8% (active)
growth inhibition [2, 7]: 98% (active)
growth inhibition [2, 8]: 99% (active)
growth inhibition ([2]; at 50.0 µM): 94.4% (active)
growth inhibition [3, 7]: 99% (active)
growth inhibition [3, 8]: 99% (active)
growth inhibition ([3]; at 50.0 µM): 93.8% (active)
growth inhibition [4, 7]: 97% (active)
growth inhibition [4, 8]: 98% (active)
growth inhibition ([4]; at 50.0 µM): 91.8% (active)
growth inhibition [5, 7]: 98% (active)
growth inhibition [5, 8]: 99% (active)
growth inhibition ([5]; at 50.0 µM): 92.2% (active)
growth inhibition [6, 7]: 97% (active)
growth inhibition [6, 8]: 98% (active)
growth inhibition ([6]; at 50.0 µM): 92.6% (active)

O=c1oc2ccccc2c(O)c1C(C/C(CCN1CCCC1)=N/O)c1ccccc1 (stereo not given)
growth inhibition [1, 7]: 28%
growth inhibition [1, 8]: 28%
growth inhibition ([1]; at 50.0 µM): 79.8% (active)
growth inhibition [2, 7]: 22%
growth inhibition [2, 8]: 22%
growth inhibition ([2]; at 50.0 µM): 81.7% (active)
growth inhibition [3, 7]: 16%
growth inhibition [3, 8]: 16%
growth inhibition ([3]; at 50.0 µM): 76.8% (active)
growth inhibition [4, 7]: -3%
growth inhibition [4, 8]: -3%
growth inhibition ([4]; at 50.0 µM): 64.2%
growth inhibition [5, 7]: 9%
growth inhibition [5, 8]: 9%
growth inhibition ([5]; at 50.0 µM): 72.4% (active)
growth inhibition [6, 7]: 10%
growth inhibition [6, 8]: 10%
growth inhibition ([6]; at 50.0 µM): 79.2% (active)

[Pt].c1ccc([PH+](c2ccccc2)c2ccccc2)cc1.c1ccc([PH+](c2ccccc2)c2ccccc2)cc1.c1ccc([PH+](c2ccccc2)c2ccccc2)cc1.c1ccc([PH+](c2ccccc2)c2ccccc2)cc1
growth inhibition [1, 7]: 31%
growth inhibition [1, 8]: 62%
growth inhibition ([1]; at 50.0 µM): 68.5%
growth inhibition [2, 7]: 27%
growth inhibition [2, 8]: 61%
growth inhibition ([2]; at 50.0 µM): 42.7%
growth inhibition [3, 7]: 40%
growth inhibition [3, 8]: 82% (active)
growth inhibition ([3]; at 50.0 µM): 62.3%
growth inhibition [4, 7]: 49%
growth inhibition [4, 8]: 55%
growth inhibition ([4]; at 50.0 µM): 64%
growth inhibition [5, 7]: 42%
growth inhibition [5, 8]: 54%
growth inhibition ([5]; at 50.0 µM): 62.5%
growth inhibition [6, 7]: 27%
growth inhibition [6, 8]: 86% (active)
growth inhibition ([6]; at 50.0 µM): 41.5%

O=C(O)C(CSC(c1ccccc1)c1ccccc1)NC(=O)C(c1ccccc1)c1ccccc1 (stereo not given)
growth inhibition [1, 7]: 6%
growth inhibition [1, 8]: 86% (active)
growth inhibition ([1]; at 50.0 µM): 52.5%
growth inhibition [2, 7]: 11%
growth inhibition [2, 8]: 89% (active)
growth inhibition ([2]; at 50.0 µM): 83.3% (active)
growth inhibition [3, 7]: 11%
growth inhibition [3, 8]: 86% (active)
growth inhibition ([3]; at 50.0 µM): 69.8%
growth inhibition [4, 7]: 15%
growth inhibition [4, 8]: 84% (active)
growth inhibition ([4]; at 50.0 µM): 96.2% (active)
growth inhibition [5, 7]: 8%
growth inhibition [5, 8]: 64%
growth inhibition ([5]; at 50.0 µM): 85.7% (active)
growth inhibition [6, 7]: 9%
growth inhibition [6, 8]: 88% (active)
growth inhibition ([6]; at 50.0 µM): 97.1% (active)

O=c1c2ccccc2[nH]c(=S)n1-c1cccc(C(F)(F)F)c1
growth inhibition [1, 7]: 65%
growth inhibition [1, 8]: 69%
growth inhibition ([1]; at 50.0 µM): 72.2% (active)
growth inhibition [2, 7]: 49%
growth inhibition [2, 8]: 59%
growth inhibition ([2]; at 50.0 µM): 76.3% (active)
growth inhibition [3, 7]: 55%
growth inhibition [3, 8]: 59%
growth inhibition ([3]; at 50.0 µM): 77% (active)
growth inhibition [4, 7]: 52%
growth inhibition [4, 8]: 48%
growth inhibition ([4]; at 50.0 µM): 61.7%
growth inhibition [5, 7]: 71% (active)
growth inhibition [5, 8]: 77% (active)
growth inhibition ([5]; at 50.0 µM): 77.7% (active)
growth inhibition [6, 7]: 79% (active)
growth inhibition [6, 8]: 81% (active)
growth inhibition ([6]; at 50.0 µM): 69.2%

C[CH2][Pb]([CH2]C)([CH2]C)[O]C(C)=O
growth inhibition [1, 7]: 33%
growth inhibition [1, 8]: 48%
growth inhibition ([1]; at 50.0 µM): 84.8% (active)
growth inhibition [2, 7]: 43%
growth inhibition [2, 8]: 40%
growth inhibition ([2]; at 50.0 µM): 76% (active)
growth inhibition [3, 7]: 11%
growth inhibition [3, 8]: 98% (active)
growth inhibition ([3]; at 50.0 µM): 86.8% (active)
growth inhibition [4, 7]: 29%
growth inhibition [4, 8]: 96% (active)
growth inhibition ([4]; at 50.0 µM): 52.7%
growth inhibition [5, 7]: 26%
growth inhibition [5, 8]: 97% (active)
growth inhibition ([5]; at 50.0 µM): 82.4% (active)
growth inhibition [6, 7]: 35%
growth inhibition [6, 8]: 59%
growth inhibition ([6]; at 50.0 µM): 77.1% (active)

Cc1cc(C)c(C[N+](C)(C)C)c(C)c1C
growth inhibition [1, 7]: 82% (active)
growth inhibition [1, 8]: 98% (active)
growth inhibition ([1]; at 50.0 µM): 98.5% (active)
growth inhibition [2, 7]: 57%
growth inhibition [2, 8]: 99% (active)
growth inhibition ([2]; at 50.0 µM): 99.7% (active)
growth inhibition [3, 7]: 86% (active)
growth inhibition [3, 8]: 98% (active)
growth inhibition ([3]; at 50.0 µM): 99.7% (active)
growth inhibition [4, 7]: 75% (active)
growth inhibition [4, 8]: 98% (active)
growth inhibition ([4]; at 50.0 µM): 98.7% (active)
growth inhibition [5, 7]: 78% (active)
growth inhibition [5, 8]: 98% (active)
growth inhibition ([5]; at 50.0 µM): 99.4% (active)
growth inhibition [6, 7]: 88% (active)
growth inhibition [6, 8]: 96% (active)
growth inhibition ([6]; at 50.0 µM): 98.9% (active)

O=P1(N2CCOCC2)OC(c2ccccc2)=CCN1c1ccccc1 (stereo not given)
growth inhibition [1, 7]: 3%
growth inhibition [1, 8]: 4%
growth inhibition ([1]; at 50.0 µM): -0.15%
growth inhibition [2, 7]: -1%
growth inhibition [2, 8]: -1%
growth inhibition ([2]; at 50.0 µM): 47.1%
growth inhibition [3, 7]: 5%
growth inhibition [3, 8]: 81% (active)
growth inhibition ([3]; at 50.0 µM): 24.6%
growth inhibition [4, 7]: -1%
growth inhibition [4, 8]: -2%
growth inhibition ([4]; at 50.0 µM): 39%
growth inhibition [5, 7]: 3%
growth inhibition [5, 8]: 25%
growth inhibition ([5]; at 50.0 µM): 10.3%
growth inhibition [6, 7]: -1%
growth inhibition [6, 8]: 3%
growth inhibition ([6]; at 50.0 µM): -3.45%

COC(=O)C1=C(C(=O)OC)C2(OC(C)=O)c3ccccc3-c3ccccc3C12 (stereo not given)
growth inhibition [1, 7]: 72% (active)
growth inhibition [1, 8]: 98% (active)
growth inhibition ([1]; at 50.0 µM): 90.2% (active)
growth inhibition [2, 7]: 92% (active)
growth inhibition [2, 8]: 99% (active)
growth inhibition ([2]; at 50.0 µM): 93.5% (active)
growth inhibition [3, 7]: 43%
growth inhibition [3, 8]: 98% (active)
growth inhibition ([3]; at 50.0 µM): 91.6% (active)
growth inhibition [4, 7]: 86% (active)
growth inhibition [4, 8]: 99% (active)
growth inhibition ([4]; at 50.0 µM): 89.6% (active)
growth inhibition [5, 7]: 92% (active)
growth inhibition [5, 8]: 98% (active)
growth inhibition ([5]; at 50.0 µM): 90.2% (active)
growth inhibition [6, 7]: 73% (active)
growth inhibition [6, 8]: 99% (active)
growth inhibition ([6]; at 50.0 µM): 91.2% (active)
